Sampled rows, rich in hits. Any-hit rate of the full collection: about 12%.
USP30 block: human USP30 deubiquitinase inhibition; 47,000 compounds, 5.3% hits; purified USP30, Ub-rhodamine cleavage fluorescence; inhibition, % at 25 µM
USP7 inh: human USP7 deubiquitinase inhibition | Q93009 | purified USP7, Ub-rhodamine cleavage fluorescence | inhibition, % at 20 µM | 47,000 compounds, 0.3% hits | AID 1645854
USP8 block: blocks human USP8 ubiquitin-rhodamine cleavage; purified USP8, Ub-rhodamine cleavage fluorescence, 30 min; 47,000 compounds, 4.2% hits; inhibition, % at 20 µM; P40818; AID 1645853
USP17 inh: inhibitors of human USP17 deubiquitinase | A8MUK1 | purified USP17, Ub-rhodamine cleavage fluorescence, 3 h | inhibition, % at 50 µM | 47,000 compounds, 6.5% hits | AID 1645855
USP10 inh: human USP10 deubiquitinase inhibition | inhibition, % at 20 µM | 47,000 compounds, 1.1% hits | purified USP10, Ub-rhodamine fluorescence, 60 min | Q14694
UCHL1 block: human UCHL1 deubiquitinase inhibition; 47,000 compounds, 0.2% hits; purified UCHL1, Ub-rhodamine cleavage fluorescence; inhibition, % at 20 µM
Active calls of the source: *; i = inactive; x = no result given. Cut-off read from the data, not from the text of the source: active = inhibition above about 30%; inactive = the rest.

SMILES | USP30 block | USP7 inh | USP8 block | USP17 inh | USP10 inh | UCHL1 block
COc1ccc2cc3c(nc2c1)OC(=O)N(CCc1cccc(F)c1)C3 | 29 | 8 | 35* | 56* | 0 | 4
O=C(Nc1ccc(F)c(Cl)c1)C1CCN(C(=O)c2cc(-c3ccncc3)n[nH]2)CC1 | 15 | 12 | 12 | 16 | 8 | 9
COc1cnc(-c2ccccn2)nc1Sc1ccc(C)cc1 | 60* | -15 | -312 | 7 | -1 | 3
N#Cc1c2n(c(=O)n(Cc3cccc(Br)c3)c1=O)CCC2 | -65 | -31 | 27 | 19 | -7 | -15
CCOC(=O)C1=C(CNCc2ccccc2Cl)NC(=O)NC1c1ccccc1 (centres undefined) | 10 | -24 | 2 | -2 | 10 | 2
CC1Cc2ccccc2N1C(=O)Cc1csc(NC(=O)c2ccc(=O)[nH]c2)n1 (centres undefined) | -135 | -29 | 47* | 23 | -7 | -25
COc1cc(CNC(=O)c2nc3n(n2)-c2ccccc2S(=O)(=O)N3)cc(OC)c1OC | 2 | 5 | -24 | -1 | 4 | 1
COc1cc2c(cc1OC)-c1c(c(C(=O)N3CCCC3)nn1-c1ccccc1F)C2 | 99* | 3 | 29 | 76* | 0 | 1
O=C(NCc1ccc(F)cc1)c1ccc(-c2cccs2)cc1 | x | 4 | 4 | 59* | 8 | 2
O=C(NCCN1CCOCC1)c1cc(-c2ccn(-c3ccccc3)n2)n2ccccc12 | -61 | -25 | -81 | -12 | -6 | 4
COc1cccc(-c2ccnc3[nH]c(=O)[nH]c(=O)c23)c1 | 63* | 0 | 1 | 74* | 0 | 2
COc1ncccc1C(=O)N1C[C@H]2CC[C@@H](Nc3cnccn3)[C@H]2C1 | 0 | 5 | -1 | 3 | -1 | -1
COc1ccc(CNC(=O)c2c(O)c3cccnc3n(-c3ccccc3)c2=O)cc1 | 20 | 3 | 84* | 22 | 3 | 2
Cc1ccc(C(=O)Nc2ncc3c(n2)CC(C)(C)CC3=O)cc1 | 37* | 5 | 12 | 20 | 1 | 6
O=C(Nc1cccc(-c2noc(C3CC3)n2)c1)C1CC(=O)N(c2ccccc2)C1 (centres undefined) | -3 | -4 | 36* | 40* | 5 | -1
O=C1CC(O)C(C2=CC(=O)c3c(O)cccc3C2=O)O1 (centres undefined) | 8 | -143 | -94 | 71* | -13 | 28
O=C(COc1cccc(F)c1)N1CCSc2ccccc21 | 15 | 0 | 1 | 7 | 1 | 2
CNc1nc(C2CCN(C(=O)C3(c4cccc(C)c4)CCOCC3)C2)nc2c1CCN(C)C2 (centres undefined) | -89 | 2 | 37* | x | -10 | 0
O=C(Cn1ncc2c(N3CCCCCC3)ncnc21)NCc1ccccc1 | 70* | 4 | 12 | 29 | 0 | 1
Cc1cccc(C(=O)N2C[C@H](Oc3cccnc3)[C@H]3OCCC[C@H]32)n1 | -32 | 0 | -86 | -31 | -4 | -3
COC(=O)C1(Cc2ccc(O)cc2)OC(=O)C(O)=C1c1ccc(O)cc1 (centres undefined) | 70* | -54 | -8 | 85* | -10 | 37*
CCCS(=O)(=O)NCc1ccc2[nH]c(C)cc2c1 | x | x | -20 | 29 | -4 | -2
COc1cccc(CNS(=O)(=O)c2ccc3[nH]c(=O)[nH]c3c2)c1 | -4 | 1 | 14 | 8 | 5 | 4
O=C1CC(NC(=O)C2CC2)c2cc3c(cc21)OCO3 (centres undefined) | -2 | 5 | 17 | 0 | 0 | 2
CN(CC(=O)NC1CCCCCC1)c1nnc(N2CCCCC2=O)s1 | 7 | 0 | -5 | 3 | 3 | -1
SMILES | USP30 block | USP7 inh | USP8 block | USP17 inh | USP10 inh | UCHL1 block
Cc1cc(C)nc(C2CCN(C(=O)Cn3nnc4ccccc43)C2)n1 (centres undefined) | x | 5 | -5 | 2 | -3 | 1
COc1ccc(-c2ocnc2C(=O)NCc2ccc(F)cc2)cc1OC | -10 | 1 | 4 | 3 | -1 | 2
COc1cccc(-c2ocnc2C(=O)Nc2ccc(C)cc2C)c1 | 34* | 4 | 3 | 39* | 5 | 0
O=C1N[C@@H]2CN(C(=O)c3ccccc3Cl)CC[C@H]2CO1 | 7 | 4 | 20 | 12 | 3 | 3
Cc1cc(N2CC3(CCCCC3)OC2=O)nc(C2CCN(S(C)(=O)=O)CC2)n1 | 24 | 5 | 31* | 14 | -1 | 5
Cc1cccc(-n2c(Cc3cc(=O)[nH]c(=O)[nH]3)nnc2SCC(=O)NCc2ccccc2Cl)c1 | 31* | 1 | 7 | 6 | 1 | -3
CC(C)=CCC/C(C)=C/Cc1c(O)cc2c(c1O)C(=O)OC2 | 14 | 88* | 57* | 63* | 64* | 83*
Cc1ccc(CS(=O)(=O)c2cn(CC(=O)N3CCCc4ccccc43)c3ccccc23)cc1 | -67 | 8 | 22 | -45 | -6 | 0
Cc1ccc(NC(=O)Cn2c(-n3nc(C)cc3C)nc3c(c2=O)CCC3)cc1 | -2 | 0 | -1 | 14 | 1 | 1
O=C(NCc1ccc(Br)cc1)c1cc(-c2cccnc2)n[nH]1 | 24 | 29 | 90* | 37* | 21 | 3
O=C(COc1ccc(Cl)cc1Cl)Nc1ccc2sccc2c1 | 46* | 9 | 4 | 41* | 8 | -2
Cc1ccc(N(C)S(=O)(=O)C2CCS(=O)(=O)C2)cc1 (centres undefined) | 31* | -1 | -11 | 14 | 2 | 0
COc1ccc2c(c1)CCc1c-2n[nH]c1C(=O)NCCN1CCN(c2cccc(C)c2C)CC1 | -24 | 5 | -31 | -4 | -9 | 3
CC1Cc2ccccc2N1CC(=O)N1CCN(S(=O)(=O)c2ccc(Cl)cc2)CC1 (centres undefined) | -103 | -9 | 4 | -13 | -4 | -6
Cc1ccc(CSc2nc3nc4c(cn3n2)C(=O)CCC4)cc1 | x | -6 | 3 | 12 | 0 | 2
CCC(=O)Nc1nc2cc(NC(=O)c3ccccc3F)ccc2s1 | -9 | -4 | 13 | -1 | -1 | 0
C=CC[C@H]1OC(=O)CCNC(=O)[C@H](C)N(C)C(=O)[C@H](C(C)C)N(C)C(=O)[C@H]([C@@H](C)CC)NC(=O)[C@@H]2CCCN2C1=O | 17 | -3 | 0 | -10 | 0 | -2
O=C(Cn1c(=O)c2ccccc2n(CC(=O)Nc2ccc(F)c(Cl)c2)c1=O)NCc1ccco1 | 45* | 7 | 44* | 62* | 15 | 3
Cn1ncc2c(Nc3ccc(Cl)cc3)nc(NCCc3ccccc3)nc21 | 42* | 5 | -1 | 36* | 0 | 3
O=C(O)c1csc(-c2ccc3c(c2)CCO3)n1 | x | 1 | 1 | 1 | 3 | 0
O=S(=O)(c1ccc(-c2noc(-c3ccncc3)n2)cc1)N1CCCC1 | -33 | 0 | 1 | 13 | 0 | 0

Screens: PubChem, Buhrlage Lab, Dana-Farber Cancer Institute and Novartis Institutes for BioMedical Research (Cambridge, Mass)
